Measured values reported in PubChem BioAssay AID720597 (Broad Institute, 2013).
Results with a measured potency or affinity are listed apart. Activity calls are given as the source filed them.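 How the source made its calls: active means fitted half-maximal dose no more than twice the top valid tested dose, for compounds that lower signal; inconclusive means fit invalid, or curve flat with activity between -70 and -30; inactive means potency past limit, curve flat within ±30, or signal increasing.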

Biological target: NAD-dependent protein deacylase sirtuin-5, mitochondrial (Homo sapiens) (UniProt Q9NXA8)
Sequence (Q9NXA8 whole entry, looked up): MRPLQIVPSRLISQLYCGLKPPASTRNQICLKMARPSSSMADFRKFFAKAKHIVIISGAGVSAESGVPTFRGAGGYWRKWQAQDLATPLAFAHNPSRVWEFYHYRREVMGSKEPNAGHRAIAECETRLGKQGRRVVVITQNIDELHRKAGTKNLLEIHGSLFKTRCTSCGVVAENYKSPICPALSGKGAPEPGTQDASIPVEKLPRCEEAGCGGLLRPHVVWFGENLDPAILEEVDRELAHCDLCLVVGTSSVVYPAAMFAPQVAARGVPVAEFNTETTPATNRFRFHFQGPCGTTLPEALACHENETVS
Test: blockers of sirtuin-5 peptide desuccinylation – biochemical, fluorescence imaging, cherry-pick, set 6, dose response (AID 720597);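 further: lower AMC signal can also come from blocking the trypsin step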
Details: Purified SirT5, succinyl-peptide-AMC/trypsin fluorescence; series mostly up to 15 µM

outcome, inactive:
CCS(=O)(=O)N1CC2(CN(Cc3cccc(Cl)c3)[C@H](CO)c3c2c2ccc(OC)cc2n3C)C1, CC(C)C#Cc1ccc2c(c1)O[C@@H](CN(C)Cc1ccccn1)[C@H](C)CN([C@H](C)CO)S2(=O)=O, C[C@H](CO)N1C[C@H](C)[C@H](CN(C)Cc2ccc(C(F)(F)F)cc2)Oc2ccc(NS(C)(=O)=O)cc2C1=O, COc1ccc(S(=O)(=O)N(C)C[C@H]2OCCCC[C@H](C)Oc3ccc(NS(=O)(=O)c4ccc(C)cc4)cc3C(=O)N([C@@H](C)CO)C[C@H]2C)cc1, CO[C@@H]1CC[C@@H]2CCN(C)C(=O)[C@@H](C)[C@H](OC)CN(C)C(=O)c3cc(C#N)ccc3OC[C@@H]1O2, COc1ccc(C#Cc2ccc([C@H]3[C@H](CO)N4C(=O)CN(C(=O)c5cccnc5)C[C@@H]34)cc2)cc1, Cc1noc(C)c1NC(=O)Nc1ccc2c(c1)C(=O)N([C@H](C)CO)C[C@H](C)[C@@H](CN(C)C(=O)Nc1ccc(C(F)(F)F)cc1)OCCCC[C@H](C)O2, C[C@H]1CCCCO[C@H](CN(C)S(=O)(=O)c2ccc(Cl)cc2)[C@@H](C)CN([C@@H](C)CO)C(=O)c2cc(NS(=O)(=O)c3ccccc3)ccc2O1, COc1cccc(S(=O)(=O)N(C)C[C@H]2Oc3cc(C4=CCCC4)ccc3S(=O)(=O)N([C@@H](C)CO)C[C@H]2C)c1, CO[C@H]1CN(C)C(=O)c2cc(NC(=O)CC(F)(F)F)ccc2OC[C@@H](C)N(C(=O)C2CCCCC2)C[C@@H]1C, C[C@@H]1CCCCO[C@@H](CN(C)Cc2ccc(C(F)(F)F)cc2)[C@@H](C)CN([C@@H](C)CO)C(=O)c2cc(NS(=O)(=O)c3cccs3)ccc2O1, COc1cccc(S(=O)(=O)N(C)C[C@@H]2Oc3cc(C4=CCCCC4)ccc3S(=O)(=O)N([C@@H](C)CO)C[C@H]2C)c1, CCN1[C@@H]2c3ccc(-c4cccc(F)c4)c(=O)n3C[C@@H]2[C@@H](CO)[C@@H]1C(=O)N[C@H](C)c1ccccc1, COc1ccccc1-c1ccc2n(c1=O)C[C@@H]1[C@@H](CO)[C@H](C(=O)N3CCCCC3)[C@H]2N1CC1CC1, C[C@@H]1CN([C@H](C)CO)C(=O)c2cc(NS(=O)(=O)c3cn(C)cn3)ccc2O[C@H]1CN(C)C(=O)Nc1ccccc1, O=C(c1cnccn1)N1CC(=O)N2[C@@H](CO)[C@H](c3ccc(C#CC4CC4)cc3)[C@@H]2C1, COc1ccc(C#Cc2ccc([C@@H]3[C@H](CO)N4C(=O)CN(C(=O)c5cccnc5)C[C@@H]34)cc2)cc1, COc1ccc(S(=O)(=O)Nc2ccc3c(c2)C(=O)N([C@@H](C)CO)C[C@H](C)[C@@H](CN(C)Cc2ccc(C(F)(F)F)cc2)OCCCC[C@H](C)O3)cc1, C[C@H]1CN([C@@H](C)CO)C(=O)c2c(c3ccccc3n2C)-c2ccccc2CO[C@@H]1CN(C)Cc1cccc2c1OCCCO2, COc1ccc(S(=O)(=O)Nc2ccc3c(c2)CC(=O)N([C@@H](C)CO)C[C@@H](C)[C@H](CN(C)CC2CCCCC2)O3)cc1, C[C@H](CO)N1C[C@H](C)[C@@H](CN(C)Cc2ccc(C(F)(F)F)cc2)OCCCC[C@H](C)Oc2ccc(NS(=O)(=O)c3ccc(Cl)cc3)cc2C1=O, COc1ccc(S(=O)(=O)N(C)C[C@H]2OCCCC[C@H](C)Oc3ccc(NS(=O)(=O)c4ccc(F)cc4)cc3C(=O)N([C@@H](C)CO)C[C@@H]2C)cc1, COc1ccc(S(=O)(=O)N(C)C[C@H]2OCCCC[C@H](C)Oc3ccc(NS(=O)(=O)c4ccc(F)cc4)cc3C(=O)N([C@H](C)CO)C[C@H]2C)cc1, O=C(C[C@@H]1CC[C@H](NS(=O)(=O)c2ccc(F)cc2)[C@H](CO)O1)N1CCN(c2ccccc2)CC1, CCCNC(=O)N1[C@@H](CO)[C@@H](c2ccccc2)C12CN(C(=O)CC1CC1)C2, COCC(=O)Nc1ccc2c(c1)[C@@H]1C[C@@H](CC(=O)NCc3ccccc3OC)O[C@@H](CO)[C@@H]1O2, C[C@@H]1CN([C@H](C)CO)C(=O)c2c(c3ccccc3n2C)-c2ccccc2CO[C@@H]1CN(C)S(=O)(=O)c1ccc(C(F)(F)F)cc1, COc1cccc(-c2ccc3c(c2)[C@H]2[C@H](CCN2C(=O)c2ccccc2F)[C@H](CO)N3C)c1, COc1ccc(S(=O)(=O)N(C)C[C@H]2OCCCC[C@H](C)Oc3ccc(NS(=O)(=O)c4ccc(C)cc4)cc3C(=O)N([C@H](C)CO)C[C@@H]2C)cc1, C[C@@H]1CN([C@H](C)CO)S(=O)(=O)c2ccc(C#Cc3ccccn3)cc2O[C@@H]1CN(C)Cc1cccc(F)c1, COc1ccccc1S(=O)(=O)N(C)C[C@H]1Oc2cc(C#CCC3CCCC3)ccc2S(=O)(=O)N([C@@H](C)CO)C[C@@H]1C, CCC(=O)N1C[C@H]2[C@@H](c3ccccc31)[C@@H](CO)N2Cc1cc(F)ccc1F, COc1ccc(S(=O)(=O)N(C)C[C@H]2OCCCC[C@H](C)Oc3ccc(NS(=O)(=O)c4ccc(F)cc4)cc3C(=O)N([C@@H](C)CO)C[C@H]2C)cc1, CC(=O)N1[C@H](CO)[C@H](c2ccc(-c3ccncc3)cc2)[C@@H]1CNC(=O)CC1CC1, CO[C@H]1CN(C)C(=O)c2cc(NC(C)=O)ccc2OC[C@H](C)N(S(=O)(=O)c2cn(C)cn2)C[C@H]1C, Cc1ccc(S(=O)(=O)N[C@@H]2CC[C@@H](CC(=O)N3CCN(c4ccccc4)CC3)O[C@@H]2CO)cc1, O=C(NCC[C@@H]1CC[C@@H](NC(=O)C2CC2)[C@H](CO)O1)c1cc(Cl)cc(Cl)c1, O=S(=O)(c1ccc(F)cc1)N1CCCCN2[C@H](CO)[C@@H](c3ccc(-c4ccccc4F)cc3)[C@H]2C1, C[C@H](CO)N1C[C@H](C)[C@@H](CN(C)S(=O)(=O)c2ccccc2F)Oc2cc(C#Cc3cccc(F)c3)ccc2S1(=O)=O
